# MARV entry inh = inhibitors of Marburg virus binding or cell entry. Marburg virus pseudotyped entry inhibition, cell reporter. Potency, µM (doses to about 37.8 µM), for inactives: top-dose activity change, negative = inhibition, most hits filed as inhibitors. 300,000 tested, 1.8% active. AID 540276; calls by dose curve; tested in HEK293 cells; also: potency is read from the fitted curve at half-maximal effect; % is scaled to controls: 0 for no effect and ±100 for the full control effect
# Cycloheximide cs = counter-screen for Shiga toxin inhibitors: cycloheximide protein synthesis inhibition. cell reporter, cycloheximide protein synthesis inhibition counterscreen. max response, %. 300,000 tested, 12% active. AID 2314; in the data active = max response mostly above about 13%, no sharp cut-off; inactive = mostly below about 14%; also: read at 38.3 µM for the half of the compounds with a filed dose; 0% is about no effect
# Lassa entry inh = Lassa virus entry inhibition; 300,000 tested, 1.2% active; Potency, µM (doses to about 37.9 µM), inactives show at the highest dose activity change, negative = inhibition, most hits filed as inhibitors; Lassa virus pseudotype entry inhibition, cell reporter; calls by dose curve; tested in HEK293 cells; also: potency is read from the fitted curve at half-maximal effect; % is scaled to controls: 0 for no effect and ±100 for the full control effect; nearly all actives have a fitted effect of over 50% in size
# Shiga inhibitor = Shiga toxin inhibition; 290,000 tested, 9.2% active; inhibition, % at 38.7 µM; Vero cells, Shiga toxin protein synthesis inhibition reporter; in the data active = inhibition mostly above about 28%, no sharp cut-off; inactive = mostly below about 43%; also: 0% is about no effect
# VACV Venus inh = vaccinia inhibition (Venus reporter) | Vaccinia virus Venus reporter expression, fluorescence | Potency, µM (titrated, usually from 36.5 µM), for the others: at the top dose activity change, negative = inhibition, actives largely listed as inhibitors | 330,000 tested, 0.46% active | AID 720580; calls by dose curve; tested in A549 cells; also: potency is read from the fitted curve at half-maximal effect; % is scaled to controls: 0 for no effect and ±100 for the full control effect; nearly all actives have a fitted effect of over 30% in size
# Vaccinia mCherry = inhibitors of vaccinia virus infection (mCherry reporter signal) | 310,000 tested, 0.63% active | Vaccinia virus mCherry reporter infection, fluorescence | Potency, µM (titrated, usually from 36.5 µM), for the others: at the top dose activity change, negative = inhibition, usual class: inhibitors; calls by dose curve; tested in A549 cells; also: potency is read from the fitted curve at half-maximal effect; % is scaled to controls: 0 for no effect and ±100 for the full control effect; nearly all actives have a fitted effect of over 35% in size
# * = called active by the depositor; i = inactive; ? = inconclusive; · = not tested or not shown; [ ] = another dose, or the depositor's remark. The full list was thinned out, with hits kept by preference.
SMILES,MARV entry inh,Cycloheximide cs,Lassa entry inh,Shiga inhibitor,VACV Venus inh,Vaccinia mCherry
CS(=O)(=O)c1nc(-c2ccc(Br)cc2)cc(-c2ccccc2)c1C#N,?,1,5.8µM*,-11,·,·
COc1ccc2oc(=O)c(-c3nnc(N)s3)cc2c1,?,18*,1%,45*,3%,i
CN(C)c1ccc(/C=C/c2ccnc3c(O)cccc23)cc1,·,·,·,·,?,10µM*
CC(C)(C)c1ccc(NC(=O)N2CCN(c3ccc([N+](=O)[O-])cn3)CC2)cc1,7%[14.2 µM],10,?,13,-12%,i
CN(C)/C=C1/Sc2ccccc2C1=O,4%,32*,19%,34,-16%,i
C/C(=N\NC(=O)c1ccccc1O)c1ccc(NC(=O)Cc2ccccc2)cc1,-21%,29*,-1%,41*,-14%,i
COc1ccc(N(C)S(=O)(=O)c2cccc(C(=O)NCC3CCCO3)c2)cc1 (configuration not stated),-9%,-5,?,3,-1%,-4%
CCOC(=O)N1CCC(NC(=O)c2ccc3c(c2)N(Cc2ccc(F)cc2)C(=O)c2ccccc2S3(=O)=O)CC1,?,·,8%[46.1 µM],·,-10%,-12%
O=C(NCc1cccs1)c1ccccc1C(=O)NCc1cccs1,2%,-1,-6%,-7,·,·
Cc1ccc(NC(=O)C2CCN(C(=O)[C@@H]3Cc4ccccc4CN3)CC2)c(C)c1,·,14*,·,-11,·,·
Cc1ccc(NC(=O)CCc2nnc3ccc(NCc4ccco4)nn23)cc1,14%[46.1 µM],35*,-17%[46.1 µM],18,-15%,i
CC(C)(C)c1ccc(C(=O)/C=C2\NC(=O)CS2)cc1,-20%[46.1 µM],26*,?,49,-15%,·
C/C(=N\NC(N)=O)c1c(F)cccc1F,9%,-2,-6%,-11,0%,i
CCCCCCCCCCCC[n+]1ccc(C)c2ccccc21,·,·,·,·,-9%,-11%
Cc1cc(C)c2c(-c3ccc(-c4ccc(C(F)(F)F)cc4)cc3)cc(=O)oc2c1,·,16,·,i,·,·
Cc1ccc(CNc2ncnc3ccc(-c4c(C)noc4C)cc23)cc1,·,13,·,25,·,·
COCCNC(=O)Cn1cc(S(=O)(=O)Cc2ccccc2Cl)c2ccccc21,·,·,-2%[46.1 µM],·,-5%,i
Nc1nc(SCc2ccc([N+](=O)[O-])cc2)c2ncn([C@@H]3O[C@@H](CO)[C@@H](O)[C@H]3O)c2n1,-5%,·,·,·,·,·
CCOC(=O)c1cnc2ccc(C)cc2c1Sc1ccccc1,28%,34*,15%,62*,-4%,·
CNC(=O)c1cc(C(=O)c2ccccc2Br)c[nH]1,-1%[46.1 µM],7,?,7,-7%,-1%
C=CCOc1ccc(C(=O)n2cc(C(=O)OC)c3ccccc32)cc1,15%,14,23%,5,-20%,i
Cn1c2ccccc2c2ncn(CCC3=CCCCC3)c(=O)c21,?,17*,4%,27,·,·
O=C(CN1Cc2ccccc2OC(c2ccccc2F)C1)NC(c1ccccn1)C(F)(F)F (configuration not stated),·,·,·,·,-3%,-12%
Cc1ccc(Nc2nc3nonc3[nH]c2=O)cc1,-13%,27*,-13%,58*,·,·
COc1ccc(C2CC(c3ccc(Cl)cc3)=NN2C(C)=O)cc1 (configuration not stated),-24%,34*,-18%,30*,-14%,-7%
SMILES,MARV entry inh,Cycloheximide cs,Lassa entry inh,Shiga inhibitor,VACV Venus inh,Vaccinia mCherry
O=C(c1coc(=O)c(Br)c1)N1CCCc2ccccc21,14%,40*,-14%,74*,-12%,-17%
COC(=O)NC(=C(Cl)Cl)S(=O)(=O)c1ccccc1,?,82*,13µM*,128*,?,·
Cc1ccc(NC(=O)Cc2ccsc2)cc1Cl,·,25*,·,56*,·,·
Cc1ccc(-n2ncc(Cl)c2C(=O)NCc2ccccc2)cc1,·,42*,·,58*,·,·
CCOC(=O)Cn1c(C(F)(F)F)nc2nc(Cl)c(Cl)nc21,-20%,·,-14%[46.1 µM],·,-23%,-24%
CC(NC(=O)Nc1ccc(F)cc1F)c1ccc2c(c1)OCO2 (configuration not stated),?,2,23%[46.1 µM],-11,?,-6%
CCOc1ccccc1CNS(=O)(=O)c1cnc(N)nc1,·,·,19%[46.1 µM],·,-7%,-10%
NC(=O)c1ccsc1NC(=O)COC(=O)Cc1c[nH]c2ccccc12,-13%,·,?,·,-22%,-11%
Cc1csc(SC(C)C(=O)Nc2ccc3c(c2)OCCO3)n1 (configuration not stated),·,29*,·,42,-12%,i
COc1ccc(OC)c(S(=O)(=O)N(C)CC(=O)Nc2ccc3c(c2)OCO3)c1,8%,1,2%,-7,-5%,·
COC(=O)c1ccc(OCC2c3cc(OC)c(OC)cc3CCN2C(=O)c2ccccc2F)cc1 (configuration not stated),·,·,?,·,-12%,-13%
CN(C)c1cccc(C(=O)NNC(=O)CSc2ccccc2)c1,3%[46.1 µM],13*,-1%[46.1 µM],26,-13%,-3%
Cc1ccc(C(=O)Nc2ccc(C(=O)N/N=C/c3ccncc3)cc2)cc1,·,18,·,12,·,·
O=C(/C=C/c1ccccc1)c1ccc2ccccc2c1,?,·,?,·,-10%,-13%
O=C(CCc1ccccc1)Nc1nc2c(F)cc(F)cc2s1,0%,45*,0%,113*,-3%,i
Cc1oc(-c2cc(F)ccc2F)nc1CN1CCN(c2ncnc3ccccc23)CC1,·,25*,·,19,?,-26%
Cc1ncc(CSCC(=O)Nc2cc(C(F)(F)F)ccc2Cl)c(CO)c1O,-2%[46.1 µM],-1,-21%[46.1 µM],33,-22%,-6%
COc1ccc(NC(=O)N2CCCc3ccccc32)cc1OC,·,16*,·,55,·,·
CN(Cc1nc2c(s1)CCCC2)C(=O)CCc1nnc(-c2ccc3c(c2)OCO3)o1,-3%[46.1 µM],-2,1%,4,7%,-1%
O=C(c1ccc(Cl)cc1)N1CCCCC(Cl)C1=O (configuration not stated),1%[46.1 µM],-1,?,2,-7%,-7%
COc1ccccc1CNc1nc(-c2ccco2)nn1S(C)(=O)=O,?,·,24%[46.1 µM],·,-12%,i
CN(Cc1ccccc1)C(=O)CN1C(=O)c2ccccc2C1=O,?,-3,-6%,·,-5%,-13%
O=C(N/N=C/c1ccccn1)c1ccc(Br)o1,-25%,19*,-13%,44*,-12%,-22%
COc1ccc(C(=O)Nc2nc3ccccc3s2)cc1OC,?,1,?,16,-16%,i
C#CCCCO/N=C1/C[C@@H](O)[C@@H](O)[C@@H]2[C@H]3C(=O)N(c4ccc(F)cc4F)C(=O)[C@@H]3CC[C@H]12,-6%[14.2 µM],·,·,·,·,·
Cc1ccccc1NC(=S)Nc1ccc2cn[nH]c2c1,17%[46.1 µM],8,3%,41,-1%,-13%
CC(/C=N\NC(=O)Cn1cncn1)=C/c1ccc(C(C)C)cc1,?,24*,-23%,81*,-14%,-17%
NS(=O)(=O)c1ccc(N2N=C(c3ccccc3)CC2c2cccc(F)c2)cc1 (configuration not stated),?,-1,?,-5,-29%,-17%

# From PubChem
